In PubChem BioAssay (NCI) one finds growth inhibition data, which are given here for nine compounds.

This is part of a sample that, as a whole, favours compounds with a hit. Of some 79,000 tested, about 15% had one in any assay. A number with no mark means an inactive call. Calls of active or inactive are those of the source. Rule as the data show it: active = growth inhibition above about 70%; inactive = the rest.

A short description of assay [1]: NCI Yeast Anticancer Drug Screen. Data for the rad50 strain (AID 155).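 Also: 0% = growth of vehicle-only cultures of the same strain.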 The conditions noted are these: S. cerevisiae rad50 strain growth inhibition, hits give high values. An outline of the steps: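 Inhibition values express reduced yeast growth in compound-treated cultures relative to vehicle-treated controls.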
The nature of assay [2]: NCI Yeast Anticancer Drug Screen. Data for the mec2-1 strain (AID 157). The conditions noted are these: S. cerevisiae mec2-1 strain, hits give high values. An outline of the steps:
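Each compound was tested on mec2-1 yeast, a strain altered in DNA damage repair or cell cycle control. Growth inhibition is reported relative to vehicle.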

Assay [3] in a line: NCI Yeast Anticancer Drug Screen. Data for the sgs1 mgt1 strain (AID 161).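 Also: 0% = growth of cultures given vehicle only.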 The conditions noted are these: S. cerevisiae sgs1 mgt1 strain, hits give high values. An outline of the steps:
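Inhibition of yeast growth, normalised to vehicle-treated controls, is reported for a strain bearing genetic alterations in DNA damage repair.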

Assay [4] is described as follows: NCI Yeast Anticancer Drug Screen. Data for the cln2 rad14 strain (AID 165).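 Also: 0% = growth equal to vehicle treated cultures.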 The conditions noted are these: S. cerevisiae cln2 rad14 strain, hits give high values. The method in brief:
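Test compounds were added to cln2 rad14 yeast cultures; inhibition of growth was then determined by comparison with vehicle treatment.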

The nature of assay [5]: NCI Yeast Anticancer Drug Screen. Data for the bub3 strain (AID 167). The conditions noted are these: S. cerevisiae bub3 mutant strain, hits give high values. The method in brief: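 Steps: expose the mutant yeast strain to compound; grow alongside vehicle-treated cultures; measure growth; express inhibition against the vehicle cultures.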
A short description of assay [6]: NCI Yeast Anticancer Drug Screen. Data for the mlh1 rad18 strain (AID 175). The conditions noted are these: S. cerevisiae mlh1 rad18 strain growth inhibition, hits give high values. An outline of the steps: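 Inhibition values reflect reduced growth of mutant yeast versus vehicle-treated controls following compound exposure; the mutations affect DNA damage repair.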

Setting [7] is: at 5.0 µM (retest, dose inferred, filed as 0.5).
The mark [8] stands for this setting: at 50.0 µM (retest, dose inferred, filed as 5.0).

For `CC(c1ccc(OCc2ccccc2)cc1)c1cc2c(cc1OCCO)OCO2` (configuration not stated), the growth inhibition in assay [1] (setting [7]) was 3%; in assay [1] (setting [8]) it was 46%; in assay [1] (at 50.0 µM), 61.2%; in assay [2] (setting [7]), -1%; in assay [2] (setting [8]), 41%; in assay [2] (at 50.0 µM), 76.2% (active). In addition, the growth inhibition in assay [3] (setting [7]) was 9%; in assay [3] (setting [8]), 57%; in assay [3] (at 50.0 µM), 31.9%; in assay [4] (setting [7]) it was -1%; in assay [4] (setting [8]) it was 47%; in assay [4] (at 50.0 µM), 43.5%. The growth inhibition was 6% in assay [5] (setting [7]); 58% in assay [5] (setting [8]); 49.7% in assay [5] (at 50.0 µM); 4% in assay [6] (setting [7]); 62% in assay [6] (setting [8]); 43.2% in assay [6] (at 50.0 µM).

On to `CCCCCCCCc1ccc2c3ccccc3c3ccccc3c2c1`, for which the growth inhibition is -9% in assay [1] (setting [7]); -12% in assay [1] (setting [8]); 76.8% (active) in assay [1] (at 50.0 µM); -19% in assay [2] (setting [7]); -5% in assay [2] (setting [8]); 60.4% in assay [2] (at 50.0 µM). The growth inhibition in assay [3] (setting [7]) is -19%; in assay [3] (setting [8]) it was -3%; in assay [3] (at 50.0 µM), 65.8%; in assay [4] (setting [7]) it was -1%; in assay [4] (setting [8]) it was -12%; in assay [4] (at 50.0 µM) it was 3.05%. Besides, the growth inhibition in assay [5] (setting [7]) was -1%; in assay [5] (setting [8]) it was -10%; in assay [5] (at 50.0 µM) it was 8.65%; in assay [6] (setting [7]) it was 23%; in assay [6] (setting [8]) it was 6%; in assay [6] (at 50.0 µM) it was 58.9%.

Regarding `CCNC(=S)N/N=C(\C)c1cccc(C)n1`, the growth inhibition is -5% in assay [1] (setting [7]); 21% in assay [1] (setting [8]); 54.6% in assay [1] (at 50.0 µM); -37% in assay [2] (setting [7]); 34% in assay [2] (setting [8]); 76.3% (active) in assay [2] (at 50.0 µM). Further, the growth inhibition in assay [3] (setting [7]) was -31%; in assay [3] (setting [8]) it was 22%; in assay [3] (at 50.0 µM), 54.7%; in assay [4] (setting [7]) it was -21%; in assay [4] (setting [8]) it was 24%; in assay [4] (at 50.0 µM) it was 50.9%. The growth inhibition was -20% in assay [5] (setting [7]); 27% in assay [5] (setting [8]); 62% in assay [5] (at 50.0 µM); -9% in assay [6] (setting [7]); 21% in assay [6] (setting [8]); 37.2% in assay [6] (at 50.0 µM).

Consider `COC(=O)C1=CCC[C@H]2C1(C)CCC(C)C21CC(c2ccoc2)OC1=O` (some centres not stated), for which the growth inhibition in assay [1] (setting [7]) was -8%; in assay [1] (setting [8]) it was 75% (active); in assay [1] (at 50.0 µM), 50.5%; in assay [2] (setting [7]), 8%; in assay [2] (setting [8]) it was 85% (active); in assay [2] (at 50.0 µM), 55.6%. For the same compound, the growth inhibition in assay [3] (setting [7]) was 10%; in assay [3] (setting [8]), 90% (active); in assay [3] (at 50.0 µM), 72.2% (active); in assay [4] (setting [7]), -16%; in assay [4] (setting [8]), 14%; in assay [4] (at 50.0 µM), 28.9%. For the same compound, the growth inhibition in assay [5] (setting [7]) is -8%; in assay [5] (setting [8]), 83% (active); in assay [5] (at 50.0 µM) it was 67.2%; in assay [6] (setting [7]), 10%; in assay [6] (setting [8]), 87% (active); in assay [6] (at 50.0 µM), 76.2% (active).

As to `Cc1cc(N(CCCCl)CCCCl)ccc1C=Nc1cccc(Cl)c1`, the growth inhibition in assay [1] (setting [7]) was -7%; in assay [1] (setting [8]) it was 40%; in assay [1] (at 50.0 µM) it was 79% (active); in assay [2] (setting [7]) it was -7%; in assay [2] (setting [8]) it was 12%; in assay [2] (at 50.0 µM), 32.8%. Besides, the growth inhibition was -4% in assay [3] (setting [7]); 65% in assay [3] (setting [8]); 80.7% (active) in assay [3] (at 50.0 µM); 3% in assay [4] (setting [7]); -2% in assay [4] (setting [8]); -21.6% in assay [4] (at 50.0 µM). The growth inhibition in assay [5] (setting [7]) was -1%; in assay [5] (setting [8]), 59%; in assay [5] (at 50.0 µM), 61%; in assay [6] (setting [7]), -10%; in assay [6] (setting [8]), 23%; in assay [6] (at 50.0 µM), 68.2%.

For `CCCCCCCCCCCCCCCCC#N`, the growth inhibition in assay [1] (setting [7]) is -6%; in assay [1] (setting [8]) it was -8%; in assay [1] (at 50.0 µM), 50.4%; in assay [2] (setting [7]), -2%; in assay [2] (setting [8]), -4%; in assay [2] (at 50.0 µM), -7.4%. Further, the growth inhibition in assay [3] (setting [7]) is 0%; in assay [3] (setting [8]) it was -4%; in assay [3] (at 50.0 µM) it was 52.1%; in assay [4] (setting [7]), 2%; in assay [4] (setting [8]), 0%; in assay [4] (at 50.0 µM), 16.2%. Also, the growth inhibition is -3% in assay [5] (setting [7]); -9% in assay [5] (setting [8]); 52.2% in assay [5] (at 50.0 µM); -5% in assay [6] (setting [7]); -5% in assay [6] (setting [8]); 24.1% in assay [6] (at 50.0 µM).

As to `O=C1C=CC(=O)N1CCCCCCN1C(=O)C=CC1=O`, the growth inhibition in assay [1] (setting [7]) is 19%; in assay [1] (setting [8]) it was 99% (active); in assay [1] (at 50.0 µM), 99% (active); in assay [2] (setting [7]), 29%; in assay [2] (setting [8]) it was 100% (active); in assay [2] (at 50.0 µM) it was 99.3% (active). The growth inhibition was 32% in assay [3] (setting [7]); 99% (active) in assay [3] (setting [8]); 98.8% (active) in assay [3] (at 50.0 µM); 16% in assay [4] (setting [7]); 99% (active) in assay [4] (setting [8]); 99.5% (active) in assay [4] (at 50.0 µM). The growth inhibition in assay [5] (setting [7]) was 20%; in assay [5] (setting [8]) it was 97% (active); in assay [5] (at 50.0 µM) it was 99.5% (active); in assay [6] (setting [7]), 38%; in assay [6] (setting [8]) it was 99% (active); in assay [6] (at 50.0 µM) it was 99.2% (active).

Turning to `N#CC12CC3=C(N=C1NC1=C(CCc4ccccc41)C2)c1ccccc1CC3` (configuration not stated), the growth inhibition was 24% in assay [1] (setting [7]); 51% in assay [1] (setting [8]); 57.8% in assay [1] (at 50.0 µM); 19% in assay [2] (setting [7]); 34% in assay [2] (setting [8]); 42.8% in assay [2] (at 50.0 µM). Besides, the growth inhibition in assay [3] (setting [7]) is 20%; in assay [3] (setting [8]) it was 44%; in assay [3] (at 50.0 µM) it was 48.5%; in assay [4] (setting [7]) it was 18%; in assay [4] (setting [8]), 29%; in assay [4] (at 50.0 µM) it was 17.9%. Moreover, the growth inhibition was 23% in assay [5] (setting [7]); 45% in assay [5] (setting [8]); 51.1% in assay [5] (at 50.0 µM); 20% in assay [6] (setting [7]); 60% in assay [6] (setting [8]); 24.6% in assay [6] (at 50.0 µM).

Turning to `CCCCCCCCCCCCCCNCCN`, the growth inhibition in assay [1] (setting [7]) was 23%; in assay [1] (setting [8]), 29%; in assay [1] (at 50.0 µM) it was 88.1% (active); in assay [2] (setting [7]) it was 46%; in assay [2] (setting [8]), 33%; in assay [2] (at 50.0 µM) it was 91% (active). Also, the growth inhibition is 53% in assay [3] (setting [7]); 97% (active) in assay [3] (setting [8]); 92.5% (active) in assay [3] (at 50.0 µM); 27% in assay [4] (setting [7]); 97% (active) in assay [4] (setting [8]); 88.7% (active) in assay [4] (at 50.0 µM). Besides, the growth inhibition in assay [5] (setting [7]) is 84% (active); in assay [5] (setting [8]), 96% (active); in assay [5] (at 50.0 µM), 89.5% (active); in assay [6] (setting [7]) it was 25%; in assay [6] (setting [8]), 29%; in assay [6] (at 50.0 µM), 88.5% (active).
